# Measured values: PubChem BioAssay (EPA / NIEHS)
# Records with an inconclusive call do not appear. The source made the active and inactive calls. The calls were made as follows: active = hit-call score of the fitted dose curve at least 0.9, where 1 is the maximum; inconclusive = response in the unintended direction; inactive = score below 0.9.
# Experiments:
# [1] = system: Sodium/Iodide Symporter (NIS), SLC5A5 (gene 6528); assay: CPHEA_Stoker_NIS_Inhibition_RAIU: CPHEA's Radioactive Iodide Uptake (RAIU) Assay for Sodium/Iodide Symporter (NIS) Inhibition, Stoker and Laws Labs (AID 2283841)
# Method in brief: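 HEK293T cells stably expressing human NIS (hNIS-HEK293T-EPA) were exposed to test chemicals at 0.001–100uM (0.5% final DMSO) with 125I at a final 329pM in HBSS/10mM HEPES pH 7.4. After 2 hours at room temperature and ice-cold washes, intracellular 125I was counted as CPM and normalized to DMSO wells.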
# [2] = CPHEA_Stoker_NIS_Cytotoxicity: Cytotoxicity Assessment for CPHEA's Radioactive Iodide Uptake (RAIU) Assay for Sodium/Iodide Symporter (NIS) Inhibition, Stoker and Laws Labs (AID 2283897);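 as to AC50: active means loss of ATP signal versus DMSO meaning cytotoxicity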
# Method in brief: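 hNIS-HEK293T-EPA human kidney cells were exposed for 2 hours at room temperature to test chemicals (0.001–100uM, 0.5% final DMSO) in HEPES-buffered HBSS, pH 7.4. Viability was read as ATP content by luciferase bioluminescence, loss of signal versus DMSO.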
# [3] = biological target: human Thyroid hormone Receptor alpha (TRa), THRA (gene 7067) (UniProt P10827); assay: ATG_hTRa_XSP2: Attagene TRANS-FACTORIAL Multi-Species (XSP2) HepG2 Assay for human Thyroid hormone Receptor alpha (TRa) (AID 2283838)
# Method in brief: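 HepG2 cells transiently transfected with multiplexed GAL4-UAS reporter units and exogenous NR-GAL4 chimeras; 24 h chemical exposure with 3 nM 6-alpha-fluorotestosterone and 1.5 nM norgestrel present. Reporter mRNA measured by RT-PCR, FAM labelling, HpaI digestion, capillary electrophoresis; gain-of-signal versus DMSO.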
# [4] = biological target: frog Thyroid hormone Receptor alpha (TRa), thra-a (gene 397942) (UniProt P15204); assay: ATG_frTRa_XSP2: Attagene TRANS-FACTORIAL Multi-Species (XSP2) HepG2 Assay for frog Thyroid hormone Receptor alpha (TRa) (AID 2283839)
# Method in brief: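 HepG2 transiently transfected with multiplexed GAL4-UAS reporters driven by frog TRa-Gal4 chimeras; 24 h chemical exposure. Reporter mRNA quantified by RT-PCR, FAM labelling, HpaI digestion and capillary electrophoresis; gain of signal versus DMSO.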
# [5] = biological target: human Thyroid hormone Receptor beta (TRb), THRB (gene 7068) (UniProt P10828); assay: ATG_hTRb_XSP2: Attagene TRANS-FACTORIAL Multi-Species (XSP2) HepG2 Assay for human Thyroid hormone Receptor beta (TRb) (AID 2283840);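 also: actives raise reporter mRNA so potency reflects agonist-like gain of signal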
# Method in brief: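 HepG2 transiently transfected with a multi-species panel including a human TRb–Gal4 chimera driving Gal4-UAS reporters; medium contained 3 nM 6-alpha-fluorotestosterone and 1.5 nM norgestrel. 24 h dosing; RT-PCR/capillary electrophoresis readout; positive-direction fit vs DMSO.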
# PGR (gene 5241) [6] = biological target: PGR (gene 5241) (UniProt P06401); assay: TOX21_PR_BLA_Followup_Antagonist_ratio: Tox21 HEK293 Progesterone Receptor (PR) Antagonism Beta-lactamase Follow-Up Assay, Ratio (AID 2283934)
# Method in brief: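 PR-UAS-bla HEK293T cells in medium with 2% charcoal-stripped FBS were treated with compounds plus 1 nM (final) promegestone (R5020) for 16 hr at 37C. LiveBLAzer B/G FRET substrate was then added for 2 h at room temperature; signal is cleaved/uncleaved substrate ratio versus DMSO.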
# [7] = TOX21_PR_BLA_Followup_Agonist_viability: Viability Assessment in the Tox21 HEK293 Progesterone Receptor (PR) Agonism Beta-lactamase Follow-Up Assay (AID 2283935);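 also: signal loss means lower viability so actives are cytotoxic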
# Method in brief: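 PR-UAS-bla HEK293T cells in 2% charcoal-stripped FBS medium, compound added after 6 hr plating, 16 hr at 37C/5% CO2. After bla FRET read, CellTiter-Glo added; luminescence read after 30 min at room temperature; signal loss marks cytotoxicity.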
# [8] = TOX21_PR_BLA_Followup_Antagonist_viability: Viability Assessment in the Tox21 HEK293 Progesterone Receptor (PR) Antagonism Beta-lactamase Follow-Up Assay (AID 2283936);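 also: hits lower the luminescence signal meaning cytotoxicity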
# Method in brief: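 PR-UAS-bla HEK293T cells (3,000/well, 2% charcoal-stripped FBS) given compound plus R5020 agonist, 16 h at 37C. CellTiter-Glo added after bla read, 30 min at room temperature; luminescence loss indicates cytotoxicity.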
# PGR (gene 5241) [9] = biological target: PGR (gene 5241) (UniProt P06401); assay: TOX21_PR_LUC_Followup_Antagonist: Tox21 HEK293 Progesterone Receptor (PR) Antagonism Luciferase Follow-Up Assay (AID 2283938);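 also: curve fitted upward as signal gain over DMSO baseline despite antagonist label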
# Method in brief: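 HEK293-PR-A-luc cells, 3,000/well, preincubated 5 h at 37C before compound addition in DMSO; 16 h compound exposure at 37C. ONE-Glo luciferase luminescence read after 30 min at room temperature, fitted relative to DMSO baseline.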
# human Thyroid hormone Receptor beta (TRb), THRB (gene 7068), sequence (P10828 whole entry, looked up, the tested form may be a part): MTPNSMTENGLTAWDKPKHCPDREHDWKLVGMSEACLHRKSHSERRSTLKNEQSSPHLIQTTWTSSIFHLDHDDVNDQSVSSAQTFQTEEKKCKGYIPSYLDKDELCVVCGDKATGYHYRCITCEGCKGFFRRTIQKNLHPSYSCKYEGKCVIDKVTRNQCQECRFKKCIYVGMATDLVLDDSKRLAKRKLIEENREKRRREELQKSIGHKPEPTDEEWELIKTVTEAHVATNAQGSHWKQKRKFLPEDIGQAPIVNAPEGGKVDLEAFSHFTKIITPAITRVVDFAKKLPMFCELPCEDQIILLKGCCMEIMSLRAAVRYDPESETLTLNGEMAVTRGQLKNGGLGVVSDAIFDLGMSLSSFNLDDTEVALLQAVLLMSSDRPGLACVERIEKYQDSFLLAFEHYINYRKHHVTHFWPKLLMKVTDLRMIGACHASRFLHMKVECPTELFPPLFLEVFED
# PGR (gene 5241), sequence (P06401 whole entry, looked up): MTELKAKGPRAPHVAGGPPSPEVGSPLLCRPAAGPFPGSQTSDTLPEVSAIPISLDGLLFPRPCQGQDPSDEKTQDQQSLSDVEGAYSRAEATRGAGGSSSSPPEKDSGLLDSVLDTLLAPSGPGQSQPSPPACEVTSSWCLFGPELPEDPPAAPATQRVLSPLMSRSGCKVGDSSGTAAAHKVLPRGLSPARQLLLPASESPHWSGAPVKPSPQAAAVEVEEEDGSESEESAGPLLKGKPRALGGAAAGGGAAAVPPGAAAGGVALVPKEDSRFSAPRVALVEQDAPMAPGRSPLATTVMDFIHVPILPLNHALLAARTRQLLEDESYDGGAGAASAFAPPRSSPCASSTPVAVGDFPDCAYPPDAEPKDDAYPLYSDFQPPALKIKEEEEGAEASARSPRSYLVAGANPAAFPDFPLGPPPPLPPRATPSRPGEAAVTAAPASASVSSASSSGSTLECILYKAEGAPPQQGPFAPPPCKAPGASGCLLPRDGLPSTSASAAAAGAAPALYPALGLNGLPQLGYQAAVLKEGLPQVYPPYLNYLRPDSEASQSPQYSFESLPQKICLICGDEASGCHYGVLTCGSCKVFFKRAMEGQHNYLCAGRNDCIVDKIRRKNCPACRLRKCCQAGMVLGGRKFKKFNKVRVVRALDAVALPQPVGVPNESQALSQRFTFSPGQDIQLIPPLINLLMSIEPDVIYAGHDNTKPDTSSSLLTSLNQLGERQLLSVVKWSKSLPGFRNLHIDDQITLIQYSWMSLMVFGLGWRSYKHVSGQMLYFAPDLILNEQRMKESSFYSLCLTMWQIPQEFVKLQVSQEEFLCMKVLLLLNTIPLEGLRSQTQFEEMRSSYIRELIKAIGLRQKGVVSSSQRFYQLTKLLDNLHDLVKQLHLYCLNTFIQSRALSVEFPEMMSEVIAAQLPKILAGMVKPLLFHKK
# frog Thyroid hormone Receptor alpha (TRa), thra-a (gene 397942), sequence (P15204 whole entry, looked up, the tested form may be a part): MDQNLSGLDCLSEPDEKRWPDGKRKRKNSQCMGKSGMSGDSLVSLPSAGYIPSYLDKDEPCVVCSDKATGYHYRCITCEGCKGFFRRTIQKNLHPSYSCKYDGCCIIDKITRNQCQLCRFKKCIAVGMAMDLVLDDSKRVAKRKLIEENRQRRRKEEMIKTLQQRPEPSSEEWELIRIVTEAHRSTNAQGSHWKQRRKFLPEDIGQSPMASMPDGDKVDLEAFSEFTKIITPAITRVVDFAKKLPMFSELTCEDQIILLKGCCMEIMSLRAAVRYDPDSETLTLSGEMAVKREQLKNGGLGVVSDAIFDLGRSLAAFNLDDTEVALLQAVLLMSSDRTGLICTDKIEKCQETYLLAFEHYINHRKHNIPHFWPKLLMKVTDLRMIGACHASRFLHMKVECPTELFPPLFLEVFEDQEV
# human Thyroid hormone Receptor alpha (TRa), THRA (gene 7067), sequence (P10827 whole entry, looked up, the tested form may be a part): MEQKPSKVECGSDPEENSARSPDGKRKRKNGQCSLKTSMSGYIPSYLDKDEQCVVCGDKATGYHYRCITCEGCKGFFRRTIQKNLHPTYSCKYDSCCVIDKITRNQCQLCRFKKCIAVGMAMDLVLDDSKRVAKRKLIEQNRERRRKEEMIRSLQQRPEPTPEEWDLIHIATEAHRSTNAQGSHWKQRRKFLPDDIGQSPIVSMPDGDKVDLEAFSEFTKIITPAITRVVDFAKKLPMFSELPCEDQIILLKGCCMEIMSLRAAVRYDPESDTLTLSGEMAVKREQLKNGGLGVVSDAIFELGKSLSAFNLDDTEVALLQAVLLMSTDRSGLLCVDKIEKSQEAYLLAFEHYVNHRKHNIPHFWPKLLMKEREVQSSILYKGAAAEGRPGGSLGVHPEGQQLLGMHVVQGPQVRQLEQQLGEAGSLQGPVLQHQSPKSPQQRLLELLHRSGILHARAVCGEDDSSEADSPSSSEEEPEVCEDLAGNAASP
structure (smiles),measurement,setting,value
CCOC(=O)[C@]1(c2ccccc2)Oc2ccccc2[C@@H]1N,outcome,[1],inactive
same,AC50,[2],1.38 µM (active)
Clc1ccc(C(c2ccc(Cl)cc2)C(Cl)(Cl)Cl)cc1,outcome,[3],inactive
same,outcome,[4],inactive
same,outcome,[5],inactive
same,outcome,[2],inactive
same,AC50,PGR (gene 5241) [6],34.8 µM (active)
same,AC50,[7],84.9 µM (active)
same,outcome,[8],inactive
same,AC50,PGR (gene 5241) [9],32.5 µM (active)
Clc1ccc(C(c2ccc(Cl)cc2)C(Cl)Cl)cc1,outcome,[5],inactive
same,outcome,[1],inactive
same,outcome,[2],inactive
same,AC50,PGR (gene 5241) [6],31.5 µM (active)
same,outcome,[7],inactive
same,outcome,[8],inactive
same,AC50,PGR (gene 5241) [9],33.8 µM (active)
CCC[CH2][Sn]([Cl])([CH2]CCC)[CH2]CCC,outcome,[3],inactive
same,outcome,[4],inactive
same,AC50,[5],0.649 µM (active)
same,AC50,[1],8.22 µM (active)
same,AC50,[2],3.44 µM (active)
CCCCCCCCn1sccc1=O,outcome,[1],inactive
same,outcome,[2],inactive
